Hits are enriched below; roughly 6.6% of the tested compounds scored in any of these assays.
CSC inhib: cancer stem cell viability inhibitors, primary screen, luminescence; cancer stem cell-like cells viability; inhibition, % at 7.5 µM; actives 1.1% (n = 300,000); in the data active = inhibition above about 75%; tested in HMLE shEcad cells
MPTP inh: mitochondrial permeability transition pore inhibitors, primary screen, biochemical, isolated mouse mitochondria, absorbance; Ca2+ swelling absorbance, 30 min; inhibition, % at 10 µM; actives 1.4% (n = 360,000); AID 602449, 2012;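 active = inhibition of 50% or more, scaled per plate between neutral and stimulator controls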;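 note: 0% = DMSO wells given calcium and 100% = 1 mM EGTA wells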
Mdm2-MdmX inh: inhibitors of human Mdm2-MdmX association, primary screen, cell-based, luminescence, split luciferase, SaOS-2, uHTS. Protein Mdm4 (Homo sapiens) + E3 ubiquitin-protein ligase Mdm2 (Homo sapiens), …. SaOS-2 split-luciferase Mdm2/MdmX complementation. inhibition, % at 8 µM. actives 3% (n = 330,000). AID 485346, 2010;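 active = inhibition of at least 50% at 8 µM in the primary screen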
Gli-Sufu antag: Gli-Sufu pathway antagonists, primary screen, luciferase luminescence, Sufu-KO-LIGHT cells, uHTS; AID 588413, 2011; inhibition, % at 5 µM; Sufu-KO-LIGHT fibroblasts, Gli luciferase reporter luminescence; actives 0.74% (n = 340,000);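 active = inhibition above about 55%, limit read from the data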;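 note: 0% = DMSO-treated cells and 100% = wells with medium but no cells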
Beta cell apopt: inhibitors of cytokine-induced beta cell apoptosis, primary screen, luminescence; INS-1E cytokine-induced death, ATP luminescence, 48 h; percent of positive-control rescue, neutral wells zero; protection from apoptosis, % (concentration not given with the values); actives 0.8% (n = 300,000);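 active = Every replicate reaches about 75%, or at least half do and their mean reaches it too, limit read from the data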;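 note: 0% = cytokine-treated negative control wells and 100% = positive control rescue; higher means more ATP so stronger rescue from cytokine killing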
GRIN3A LBD mod: binders of NR3A ligand-binding domain, primary screen, biophysical, differential scanning fluorimetry, uHTS | Glutamate receptor ionotropic, NMDA 3A (GRIN3A) ligand-binding domain | NR3A LBD differential scanning fluorimetry, Tm shift; 0% = protein alone, 100% = glycine-bound protein | Tm shift relative to glycine control, % at 25 µM | actives 2.5% (n = 340,000) | AID 1259313, 2017;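 active = melting temperature shift of at least 10% of the positive control shift, at one fixed dose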
Gli-Sufu confirm: Gli-SUFU pathway antagonists, confirmation, single concentration, luciferase luminescence, Sufu-KO-LIGHT cells; shares compounds with Gli-Sufu antag; AID 602428, 2012; actives 40% (n = 2,500); Gli luciferase reporter; inhibition, % at 5 µM;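 active = mean inhibition at 5 µM reaching about 45%, limit read from the data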;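 note: plate controls were DMSO-treated cells for no effect and wells lacking cells for full effect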
Gli cytotox: cytotoxicity in Sufu-KO-LIGHT cells, confirmation, cytotoxicity control for Gli-SUFU antagonist project, cell-based, ATP luminescence, single concentration; shares compounds with Gli-Sufu antag; AID 651994, 2013; cytotoxicity, % at 5 µM; actives 32% (n = 2,500);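 active = mean cytotoxicity at 5 µM above about 25%, limit read from the data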;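 note: cells exposed to compound overnight for roughly 16 to 18 hours; plate controls were DMSO wells with cells for no effect and medium without cells for full effect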
Wnt3a counter: Wnt3a reporter signal inhibition, confirmation, counter-screen for Gli-SUFU antagonist project, Wnt-LIGHT cells, luminescence, single concentration; shares compounds with Gli-Sufu antag; actives 20% (n = 2,500); AID 651995, 2013; Wnt3a-driven luciferase reporter; inhibition, % at 6.25 µM;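 active = mean inhibition above about 25%, limit read from the data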
Active calls of the source: *; . = not tested or not shown.

SMILES	CSC inhib	MPTP inh	Mdm2-MdmX inh	Gli-Sufu antag	Beta cell apopt	GRIN3A LBD mod	Gli-Sufu confirm	Gli cytotox	Wnt3a counter
COc1cccc(-n2nc(-c3ccnn3-c3ccc(C)cc3)c(=O)n(C)c2=O)c1	-11.5	-1.7	25.0	-5.6	-1.9	-1.1	.	.	.
COC(=O)c1ccccc1NC(=O)C1CCN(c2ncnc3c2nc2n3CCCCC2)CC1	.	-0.3	24.4	0.7	3.2	-3.0	.	.	.
COc1ccc(/C=C/c2nc(C#N)c(NCCN(C)C)o2)cc1OC	-13.0	-0.1	5.5	5.0	3.9	1.4	.	.	.
CCNc1nc2c(c(=O)n(C)c(=O)n2C)n1Cc1ccc(Cl)cc1	9.8	28.0	28.4	70.7*	48.7	1.7	61.5*	31.5*	40.5*
CC(=O)N1c2ccc(S(=O)(=O)N(C)Cc3ccco3)cc2CC1C (stereo not drawn)	-10.0	-1.5	12.3	-6.5	-1.8	-2.6	.	.	.
CC(C)(C)c1ccc(S(=O)(=O)NC(=O)C2(C)CCN2C(=O)C2CCCCC2)cc1 (stereo not drawn)	.	1.3	.	.	.	.	.	.	.
O=C(CN1CCN(Cc2ccccc2)CC1)Nc1nnc(C(F)(F)F)s1	.	-0.6	-19.6	63.4*	.	-5.2	28.4	-3.3	-18.2
CN(Cc1ccc(Cl)cc1Cl)C(=O)C1CC(=O)N(Cc2ccco2)C1 (stereo not drawn)	.	-0.7	.	.	.	.	.	.	.
COc1cccc(NC(=O)CCS(=O)(=O)c2ccc3c(c2)oc(=O)n3C)c1	3.2	-1.1	-10.1	51.4	-1.7	0.4	18.1	25.6*	-25.1
O=C1c2ccccc2NC(c2cccc(F)c2)N1Cc1ccco1 (stereo not drawn)	15.7	-0.2	16.8	64.6*	-9.0	.	20.3	14.8	-9.7
CC(C)(C)C1CCC(OC(=O)C[N+]2(C)CCCCC2)CC1 (stereo not drawn)	57.8	0.2	-6.5	52.7	2.7	1.8	32.8	11.9	0.6
c1cnc2ccc(-n3ccnc3)cc2c1	.	-0.9	.	.	.	.	.	.	.
C/C(=N\NC(=O)c1ccc(O)cc1)c1ccc2c(c1)OCCO2	.	1.0	3.8	-37.0	-8.9	-0.2	.	.	.
O=C1CCCC(O)=C1C=NCc1ccccc1	5.9	2.2	-15.7	58.4*	-10.7	-1.8	32.4	4.0	-4.3
Cc1ccc(S(=O)(=O)N2CCSC2)cc1C	6.0	-0.8	-5.7	55.6*	-1.1	2.2	13.1	8.0	12.2
Cc1ccc(S(=O)(=O)Nc2ccccc2C(=O)OC(C)C(=O)Nc2ccc3ccccc3c2)cc1[N+](=O)[O-] (stereo not drawn)	-10.9	25.3	-3.4	10.9	9.1	0.4	.	.	.
Cc1ccccc1NC(=O)c1onc2c1CCCC2	10.8	0.7	-62.3	56.4*	5.8	-1.8	-93.3	12.0	-81.6
Cc1ccccc1OCCn1cc(C=O)c2ccccc21	20.5	0.5	17.7	11.2	2.5	-9.4	.	.	.
CC(N=C1NS(=O)(=O)c2ccccc21)C(=O)OCC(=O)N(C)C1CCS(=O)(=O)C1 (stereo not drawn)	-9.9	-0.8	-2.3	85.9*	-4.5	-2.5	14.5	-4.9	14.2
Cc1onc(-c2ccccc2)c1C(=O)N1CCC(C)(C(=O)NS(=O)(=O)C2CC2)C1 (stereo not drawn)	.	0.8	.	.	.	.	.	.	.
CCOC(=O)c1ccc(NC(=S)N(CCCN2CCN(C)CC2)Cc2cccs2)cc1	10.4	-0.5	-19.0	60.2*	-5.6	-0.4	9.6	26.5*	-19.0
CCOC(=O)C(NC(=O)c1ccccc1)C(C)(C)SCc1ccccc1 (stereo not drawn)	.	-0.2	.	-0.5	.	9.7	.	.	.
Cn1c(=O)c2c(nc(NCc3ccco3)n2Cc2ccc(Cl)cc2Cl)n(C)c1=O	4.9	5.7	1.6	66.6*	59.3	1.6	67.0*	29.2*	20.2
Cc1cccc(OCCNc2ccc([N+](=O)[O-])cn2)c1	.	-0.3	1.0	6.6	3.0	-6.5	.	.	.
CN(C)c1cc[n+](Cc2c(Cl)cccc2Cl)cc1	6.9	0.4	16.4	72.9*	97.3*	-1.5	67.5*	17.1	29.7*
SMILES	CSC inhib	MPTP inh	Mdm2-MdmX inh	Gli-Sufu antag	Beta cell apopt	GRIN3A LBD mod	Gli-Sufu confirm	Gli cytotox	Wnt3a counter
Cc1cccc(C)c1NC(=O)C1CCCN1S(=O)(=O)c1ccc(-c2ccc(=O)[nH]n2)s1 (stereo not drawn)	2.3	-0.6	5.9	51.0	-1.4	1.2	13.3	5.2	34.9*
COC(=O)c1cc(C(=O)c2ccc(Cl)cc2)n2c(=O)/c(=C\N(C)C)sc12	42.6	1.7	24.0	57.5*	3.7	-8.4	31.5	3.9	-84.4
CNC(=O)C1(C)CCN1C(=O)Cc1ccc(C(C)C)cc1 (stereo not drawn)	.	7.5	.	.	.	.	.	.	.
O=C(NCc1cccnc1)Nc1cccc([N+](=O)[O-])c1	-7.9	1.5	-21.2	-8.4	-3.3	-4.5	.	.	.
COc1ccc(N(CC(=O)NCCC2=CCCCC2)S(=O)(=O)c2ccccc2)cc1	-4.8	5.0	-20.2	57.3*	4.8	1.1	21.6	21.1	-22.7
Cc1ccc(F)cc1C(=O)N1CCOCC1c1cc(C(=O)NCc2ccccc2)no1 (stereo not drawn)	.	0.3	.	.	.	.	.	.	.
Fc1ccc(NC(=S)NC23CN4CN(CN(C4)C2)C3)cc1	-6.2	0.0	2.5	4.3	-5.2	1.9	.	.	.
CCOC(=O)c1cc(CC)sc1NC(=O)COC(=O)c1ccccn1	-5.2	-1.3	-15.2	-16.1	-0.9	-2.6	.	.	.
Nc1ncnc2c1ncn2[C@@H]1O[C@H](CNCc2ccccc2)[C@@H](O)[C@H]1O	.	-0.1	-10.4	2.1	-5.5	-0.5	.	.	.
CN(C)CCCNc1nc2cc(-c3ccc(F)cc3)sc2c(=O)n1C	.	-3.0	.	.	.	.	.	.	.
Cc1cc(N2CCN(c3nc(-c4ccc([N+](=O)[O-])cc4)cs3)CC2)c2ccccc2n1	30.1	3.9	42.3	63.1*	-0.5	-3.1	32.2	18.6	-4.9
COc1ccc2nc3n(c(=O)c2c1)-c1ccccc1C(=O)NC3Cc1ccccc1 (stereo not drawn)	.	.	22.0	.	-2.6	.	.	.	.

Screens as filed in PubChem BioAssay.
